# Experimental data taken from PubChem BioAssay (EPA / NIEHS).
# Values joined by “and” are separate entries in the source; they are usually repeats but may differ in a detail not shown here. Equal entries are not always repeated. Active and inactive are the calls of the source. The calls were made as follows: active = hit-call score of the fitted dose curve at least 0.9, where 1 is the maximum; inactive = score below 0.9.
# Read-out: Collagen I, COL1A1 (gene 1277)
# Assay: BSK_MyoF_CollagenI: BioMAP Diversity Plus: MyoF Assay for Collagen I Biomarker Activity (AID 2284238)
# Conditions: primary human lung fibroblasts
# Outline: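 Multiplexed primary human lung fibroblast system; Collagen I measured by ELISA at 24 h post-dose. Increases are referenced to DMSO.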
Structure (SMILES),outcome,AC50
O=S(=O)(O)CCC(F)(F)C(F)(F)C(F)(F)C(F)(F)C(F)(F)C(F)(F)C(F)(F)C(F)(F)F,inactive,–
OCC(F)(F)C(F)(F)C(F)(F)C(F)(F)C(F)(F)C(F)(F)CO,inactive,–
OCCCCC(F)(F)C(F)(F)C(F)(F)C(F)(F)F,inactive,–
OC(O)C(F)(F)C(F)(F)F,inactive,–
O=C(O)C(F)(F)C(F)(F)C(F)(F)OC(F)(F)F,inactive,–
C=CC(=O)OCC(F)(F)C(F)(F)C(F)(F)COC(=O)C=C,–,9.95 µM (active) and 11.1 µM (active)
O=C(O)C(F)(F)C(F)(F)C(F)(F)C(F)(F)C(F)(F)C(F)(F)C(F)F,inactive,–
FC(F)(F)C(F)(F)C(F)(F)C(F)(F)C(F)(F)C(F)(F)C(F)(F)CCI,inactive,–
OCC(O)CC(F)(F)C(F)(F)C(F)(F)C(F)(F)F (configuration not stated),inactive,–
NC(=O)C(F)(F)C(F)(F)C(F)(F)F,inactive,–
CNS(=O)(=O)C(F)(F)C(F)(F)C(F)(F)C(F)(F)C(F)(F)C(F)(F)C(F)(F)C(F)(F)F,inactive,–
O=S(=O)(OCC(F)(F)F)C(F)(F)C(F)(F)C(F)(F)C(F)(F)F,inactive,–
O=C(O)C(F)(F)C(F)(F)C(F)(F)C(=O)O,inactive,–
C=CC(=O)OCC(F)(F)C(F)(F)C(F)(F)C(F)(F)C(F)(F)C(F)(F)C(F)(F)C(F)F,inactive,–
NC(O)(C(F)(F)F)C(F)(F)F,inactive,–
NC(=O)C(F)(F)C(F)(F)C(F)(F)C(F)(F)C(N)=O,inactive,–
OCCCC(F)(F)C(F)(F)C(F)(F)C(F)(F)C(F)(F)C(F)(F)C(F)(F)C(F)(F)F,–,13 µM (active) and 10.9 µM (active)
